# Source: PubChem BioAssay
# Active and inactive are the calls of the source.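 Rule for the calls, unless noted: active = superoxide response below 65% of plate, a cut near 3 SD across the whole screen; inactive = the rest.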
# Legend:
# [1] = inhibitors of CD8+ T cell-vesicle binding, pilot screen, LFA-1/ICAM-1 modulator project, MLPCN validation set, flow cytometry (AID 2523;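 active = response below a set limit, under 55% cells CD8-positive and vesicle-bound, and CD8 cells' 90th-percentile brightness under 279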;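 for vesicle binding response: mean PE anti-B7-1 fluorescence of CD8+ cells relative to row control; 100% = QL9-loaded vesicles with DMSO vehicle in the same plate row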); conditions: 2C mouse CD8+ T cells, at 7 µM, stronger effect = lower value; double positive events: measured here: CD8+/vesicle+ event percentage
# [2] = target: Integrin beta-1 (Homo sapiens) + Integrin alpha-4 (Homo sapiens) (UniProt P13612+P05556); test: inhibition of HUTS-21 binding to VLA-4, pilot screen, VLA-4 allosteric modulator project, U937 cells, HUTS-21 mAb, flow cytometry, validation set (AID 2674;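 active = inhibition above 50%, about 3 SD of the validation set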;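 note: antibody binding induced by the VLA-4 ligand LDV present at three times its Kd; 0% = LDV ligand with antibody and no compound and 100% = antibody without LDV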); conditions: HUTS-21 LIBS mAb binding, at 6.7 µM, stronger effect = higher value, binding induced by LDV ligand
# [3] = superoxide lowering in aged yeast cells, pilot screen, validation compound set (AID 2706);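 note: yeast exposed to compound for one week at 30 degrees C before staining; 100% = mean of all compound wells on the same plate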; conditions: S. cerevisiae aging, superoxide DHE fluorescence; at 10 µM, stronger effect = lower value
# [4] = target: Beta-adrenergic receptor kinase 1 (Homo sapiens) (UniProt P25098); test: GRK2 binders displacing RNA aptamer, biochemical, validation, human GRK2, bead flow cytometry (AID 488806;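 active = aptamer binding inhibition above 30%, about 3 SD of noise from non-fluorescent compounds; inactive = inhibition at or below 30%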); conditions: bead-bound GRK2, FAM-aptamer displacement, at 10 µM, stronger effect = higher value
# [5] = target: Beta-2 adrenergic receptor (Homo sapiens) (UniProt P07550); test: beta2AR agonists driving receptor internalization, pilot screen, cell-based, FAP fluorogen, flow cytometry, validation set (AID 504459;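 active = percent response above 42, roughly 3 SD of non-fluorescent test compounds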;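 note: agonist-driven loss of surface beta2AR via internalization measured by FAP dye flow cytometry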); conditions: Am2.2-beta2AR cells, FAP surface receptor flow cytometry; at 10 µM; stronger effect = higher value
# [6] = target: AP-2 complex subunit beta (Homo sapiens) (UniProt P63010); test: inhibitors of arrestin peptide binding to AP2, pilot screen, biochemical, validation set, GST-AP2 beads, flow cytometry (AID 504541;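 active = inhibition above 54%, about 3 SD of non-fluorescent compounds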;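 note: AP2 carries R879A mutation and is captured from E. coli lysate; bead-bound FITC arrestin peptide fluorescence measuring arrestin peptide binding to AP2; 0% = DMSO wells and 100% = excess unlabeled arrestin peptide control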); conditions: FITC arrestin peptide, at 10 µM, stronger effect = higher value, AP2 beta2 appendage fragment, R879A mutant
# [7] = yeast V-ATPase proton transport modulators, S. cerevisiae, pHLuorin, HTS validation (AID 504600; in the data active = response above about 15%;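 note: plate controls were DMSO for no effect and reference compound for full effect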); conditions: S. cerevisiae pHLuorin cytosolic pH, at 10 µM, stronger effect = higher value
# [8] = test system: anti-desmoglein-3 scFv antibody binding to human DSG3; test: inhibitors of anti-DSG3 scFv binding to DSG3, pilot screen, biochemical, validation compound set, bead-based, flow cytometry (AID 588368;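 active = binding below the plate cutoff, the plate median minus 3 SD, with a reading above zero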;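 note: signal is the median channel fluorescence of bead-bound GFP antibody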); conditions: Protein G beads, DSG3-Fc, scFv-GFP binding, at 10 µM, stronger effect = lower value
# [9] = inhibitors of fungal efflux pumps CDR1, CDR2, MDR1, pilot screen, validation compound set, multiplex, phenotypic (AID 588506;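 active = efflux inhibition above 0.42, the validation set average plus 4 SD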;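 note: Nile Red retained in cells so higher fluorescence means more efflux inhibition; 0 = negative control wells and 1 = enniatin B 25 µM full block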); conditions: S. cerevisiae pump-expressing triplex, Nile Red efflux flow cytometry; at 10 µM; stronger effect = higher value; the pumps come from Candida albicans
# [10] = target: ATP-binding cassette sub-family B member 6 (Homo sapiens) (UniProt Q9NP58); test: ABCB6 transporter inhibitors, pilot screen, K562-ABCB6 cells, flow cytometry, validation set (AID 588550;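 active = inhibition above the screen-wide mean plus 3 SD, about 51%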;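 note: 0% = DMSO wells and 100% = benzethonium chloride 70 µM positive control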); conditions: K562-ABCB6 porphyrin accumulation, 1 h, at 10 µM, stronger effect = higher value
# [11] = promoters of myeloid differentiation in arrested cells, primary screen, cell-based, GFP/MAC1 double positive, flow cytometry, validation set (AID 588685;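 active = differentiation response of at least 50%, scaled between solvent and reference control, from cells with both markers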;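 note: compound exposure lasts four days before antibody staining and flow analysis; 0% = DMSO wells and 100% = 5 µM fulvestrant positive control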); conditions: ER-HoxA9 marrow cells, stronger effect = higher value, normalized: vehicle 0, fulvestrant 100
# Chain of Beta-2 adrenergic receptor (Homo sapiens) (P07550 whole entry, looked up): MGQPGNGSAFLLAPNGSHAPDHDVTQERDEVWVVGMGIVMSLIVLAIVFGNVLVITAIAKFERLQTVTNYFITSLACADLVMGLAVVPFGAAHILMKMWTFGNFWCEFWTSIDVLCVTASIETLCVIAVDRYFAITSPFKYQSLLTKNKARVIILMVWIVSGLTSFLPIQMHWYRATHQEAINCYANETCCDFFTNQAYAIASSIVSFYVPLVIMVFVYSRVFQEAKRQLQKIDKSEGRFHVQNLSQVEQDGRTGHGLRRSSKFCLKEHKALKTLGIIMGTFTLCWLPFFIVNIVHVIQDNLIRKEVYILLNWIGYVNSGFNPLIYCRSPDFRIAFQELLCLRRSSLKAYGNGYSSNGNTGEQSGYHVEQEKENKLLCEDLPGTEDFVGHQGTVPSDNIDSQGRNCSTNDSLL
# Chain of Beta-adrenergic receptor kinase 1 (Homo sapiens) (P25098 whole entry, looked up): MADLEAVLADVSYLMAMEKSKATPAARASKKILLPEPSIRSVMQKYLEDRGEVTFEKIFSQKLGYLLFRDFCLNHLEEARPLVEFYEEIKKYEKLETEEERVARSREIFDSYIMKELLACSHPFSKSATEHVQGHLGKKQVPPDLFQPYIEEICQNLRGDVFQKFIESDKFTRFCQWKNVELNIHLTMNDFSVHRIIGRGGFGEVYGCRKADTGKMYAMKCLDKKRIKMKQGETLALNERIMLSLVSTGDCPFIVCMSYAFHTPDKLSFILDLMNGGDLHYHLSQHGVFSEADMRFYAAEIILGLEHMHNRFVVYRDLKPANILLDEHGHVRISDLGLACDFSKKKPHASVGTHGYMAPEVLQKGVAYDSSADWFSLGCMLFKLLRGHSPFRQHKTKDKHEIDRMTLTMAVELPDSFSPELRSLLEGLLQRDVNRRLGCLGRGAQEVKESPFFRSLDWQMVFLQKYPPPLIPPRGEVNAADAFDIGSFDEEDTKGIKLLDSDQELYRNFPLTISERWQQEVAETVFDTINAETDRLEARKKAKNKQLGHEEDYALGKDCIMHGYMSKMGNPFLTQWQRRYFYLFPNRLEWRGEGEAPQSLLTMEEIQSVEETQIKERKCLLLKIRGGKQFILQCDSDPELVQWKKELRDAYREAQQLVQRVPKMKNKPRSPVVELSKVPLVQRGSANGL
# Chain of AP-2 complex subunit beta (Homo sapiens) (P63010 whole entry, looked up, the tested form may be a part, one chain of several): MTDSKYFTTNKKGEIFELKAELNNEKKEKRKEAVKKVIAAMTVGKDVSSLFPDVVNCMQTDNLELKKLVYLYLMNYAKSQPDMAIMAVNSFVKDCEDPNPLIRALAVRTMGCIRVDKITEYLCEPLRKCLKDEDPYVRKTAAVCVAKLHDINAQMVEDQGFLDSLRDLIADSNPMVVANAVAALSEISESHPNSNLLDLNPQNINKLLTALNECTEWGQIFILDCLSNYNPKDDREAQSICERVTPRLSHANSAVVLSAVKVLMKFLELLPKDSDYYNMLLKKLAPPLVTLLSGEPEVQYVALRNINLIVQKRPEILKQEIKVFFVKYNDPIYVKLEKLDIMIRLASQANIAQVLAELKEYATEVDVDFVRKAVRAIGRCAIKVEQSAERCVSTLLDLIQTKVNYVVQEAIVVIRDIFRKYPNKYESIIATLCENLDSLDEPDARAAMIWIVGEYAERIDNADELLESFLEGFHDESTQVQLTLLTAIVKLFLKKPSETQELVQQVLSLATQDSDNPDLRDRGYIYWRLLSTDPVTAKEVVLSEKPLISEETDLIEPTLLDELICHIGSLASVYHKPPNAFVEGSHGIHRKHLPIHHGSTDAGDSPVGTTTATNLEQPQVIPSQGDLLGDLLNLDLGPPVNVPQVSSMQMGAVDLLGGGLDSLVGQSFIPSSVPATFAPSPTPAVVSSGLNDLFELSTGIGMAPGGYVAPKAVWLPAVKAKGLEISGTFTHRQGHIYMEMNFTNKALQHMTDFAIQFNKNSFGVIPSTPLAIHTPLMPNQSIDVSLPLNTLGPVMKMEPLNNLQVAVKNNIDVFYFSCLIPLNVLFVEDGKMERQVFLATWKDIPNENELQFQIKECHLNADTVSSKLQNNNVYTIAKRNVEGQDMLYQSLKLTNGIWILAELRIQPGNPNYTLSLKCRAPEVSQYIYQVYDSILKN
# Chain of Integrin beta-1 (Homo sapiens) + Integrin alpha-4 (Homo sapiens) (P05556 whole entry, looked up): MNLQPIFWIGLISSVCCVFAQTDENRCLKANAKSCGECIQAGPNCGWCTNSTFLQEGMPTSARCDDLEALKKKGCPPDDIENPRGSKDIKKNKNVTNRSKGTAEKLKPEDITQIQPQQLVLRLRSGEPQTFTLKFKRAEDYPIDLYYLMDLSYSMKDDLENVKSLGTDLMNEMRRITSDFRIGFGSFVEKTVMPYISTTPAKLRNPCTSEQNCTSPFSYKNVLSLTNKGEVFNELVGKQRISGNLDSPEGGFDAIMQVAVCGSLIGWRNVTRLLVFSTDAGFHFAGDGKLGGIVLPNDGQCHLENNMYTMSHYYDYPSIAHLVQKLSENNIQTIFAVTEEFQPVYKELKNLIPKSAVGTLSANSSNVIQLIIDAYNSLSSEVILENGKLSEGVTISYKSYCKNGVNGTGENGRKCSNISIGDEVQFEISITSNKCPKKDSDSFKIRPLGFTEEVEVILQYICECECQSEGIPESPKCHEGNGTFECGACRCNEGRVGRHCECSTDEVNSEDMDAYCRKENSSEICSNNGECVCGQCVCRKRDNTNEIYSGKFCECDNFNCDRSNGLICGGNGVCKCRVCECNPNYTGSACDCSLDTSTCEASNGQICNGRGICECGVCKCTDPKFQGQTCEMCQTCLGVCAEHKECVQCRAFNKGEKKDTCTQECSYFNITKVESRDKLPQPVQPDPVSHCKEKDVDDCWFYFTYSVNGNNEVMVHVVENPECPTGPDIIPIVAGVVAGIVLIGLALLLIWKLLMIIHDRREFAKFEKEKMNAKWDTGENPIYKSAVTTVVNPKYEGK
# Chain of Integrin beta-1 (Homo sapiens) + Integrin alpha-4 (Homo sapiens) (P13612 whole entry, looked up): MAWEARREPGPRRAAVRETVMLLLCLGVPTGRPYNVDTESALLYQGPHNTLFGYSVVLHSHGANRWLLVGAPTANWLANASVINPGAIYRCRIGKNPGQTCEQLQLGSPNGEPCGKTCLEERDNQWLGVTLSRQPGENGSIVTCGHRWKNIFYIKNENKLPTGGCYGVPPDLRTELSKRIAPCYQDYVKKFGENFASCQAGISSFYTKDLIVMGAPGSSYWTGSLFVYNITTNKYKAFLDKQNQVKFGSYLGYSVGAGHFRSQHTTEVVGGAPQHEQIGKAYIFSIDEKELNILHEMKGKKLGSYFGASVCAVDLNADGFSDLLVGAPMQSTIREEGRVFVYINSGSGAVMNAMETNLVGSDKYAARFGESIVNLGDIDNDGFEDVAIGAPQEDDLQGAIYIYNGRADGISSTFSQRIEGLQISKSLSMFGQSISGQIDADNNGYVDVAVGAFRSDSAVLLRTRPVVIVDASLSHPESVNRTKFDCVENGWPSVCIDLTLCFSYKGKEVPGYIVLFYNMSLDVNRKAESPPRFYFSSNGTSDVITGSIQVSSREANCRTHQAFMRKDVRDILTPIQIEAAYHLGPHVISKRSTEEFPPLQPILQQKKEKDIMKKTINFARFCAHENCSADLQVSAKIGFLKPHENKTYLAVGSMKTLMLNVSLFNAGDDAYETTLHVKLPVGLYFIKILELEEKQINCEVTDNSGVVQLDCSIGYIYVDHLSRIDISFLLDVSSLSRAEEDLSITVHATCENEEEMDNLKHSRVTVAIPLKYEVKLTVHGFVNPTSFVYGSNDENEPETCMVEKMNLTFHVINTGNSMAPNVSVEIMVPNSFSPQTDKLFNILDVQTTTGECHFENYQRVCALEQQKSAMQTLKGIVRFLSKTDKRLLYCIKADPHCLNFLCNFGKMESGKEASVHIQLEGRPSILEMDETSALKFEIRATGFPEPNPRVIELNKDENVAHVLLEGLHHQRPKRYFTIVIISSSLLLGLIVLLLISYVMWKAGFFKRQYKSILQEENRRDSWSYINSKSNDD
# Chain of ATP-binding cassette sub-family B member 6 (Homo sapiens) (Q9NP58 whole entry, looked up): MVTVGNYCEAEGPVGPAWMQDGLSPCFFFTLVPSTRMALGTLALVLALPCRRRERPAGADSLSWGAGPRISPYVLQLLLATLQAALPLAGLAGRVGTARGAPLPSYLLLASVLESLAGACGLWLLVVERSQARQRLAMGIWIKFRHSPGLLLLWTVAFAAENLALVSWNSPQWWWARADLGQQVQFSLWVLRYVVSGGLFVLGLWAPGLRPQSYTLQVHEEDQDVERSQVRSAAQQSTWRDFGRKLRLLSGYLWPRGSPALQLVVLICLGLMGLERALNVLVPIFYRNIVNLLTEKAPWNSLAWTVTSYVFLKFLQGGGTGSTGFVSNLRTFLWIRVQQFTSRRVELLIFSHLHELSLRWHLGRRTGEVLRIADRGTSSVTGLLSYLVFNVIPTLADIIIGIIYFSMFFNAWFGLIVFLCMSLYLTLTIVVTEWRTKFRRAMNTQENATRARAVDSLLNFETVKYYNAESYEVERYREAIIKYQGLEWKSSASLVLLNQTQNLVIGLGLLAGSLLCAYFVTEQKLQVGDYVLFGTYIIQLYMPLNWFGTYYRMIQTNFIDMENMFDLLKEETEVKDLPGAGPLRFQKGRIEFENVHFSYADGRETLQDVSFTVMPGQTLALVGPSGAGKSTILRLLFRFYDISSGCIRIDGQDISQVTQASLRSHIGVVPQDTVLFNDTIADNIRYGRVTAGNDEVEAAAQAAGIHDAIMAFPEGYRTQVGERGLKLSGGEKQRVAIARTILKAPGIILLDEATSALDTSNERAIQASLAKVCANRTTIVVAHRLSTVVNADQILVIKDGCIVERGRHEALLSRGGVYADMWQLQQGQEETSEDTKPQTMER
Compound,double positive events [1],vesicle binding response [1],inhibition [2],superoxide response (% of plate) [3],aptamer binding inhibition [4],response [5],inhibition [6],response [7],binding (% of control) [8],efflux inhibition (fraction of control) [9],inhibition [10],differentiation response [11]
COc1ccc(CCN2CCC(Nc3nc4ccccc4n3Cc3ccc(F)cc3)CC2)cc1,44.8%,112% (inactive),16.3% (inactive),93.2% (inactive),-15% (inactive),34.8% (inactive),1.18% (inactive),4.6% (inactive),138% (inactive),0.415 (inactive),-38% (inactive),10.1% (inactive)
COc1ccc2c(CCNC(=O)c3ccc([N+](=O)[O-])cc3)c[nH]c2c1,56.1%,210% (inactive),-5.89% (inactive),105% (inactive),3% (inactive),7.52% (inactive),-2.03% (inactive),-0.21% (inactive),101% (inactive),-0.03 (inactive),4% (inactive),-21.6% (inactive)
CC(C)Cc1nc(NCCN2CCOCC2)c(C#N)c2c1COC(C)(C)C2,61.1%,159% (inactive),7.4% (inactive),93.4% (inactive),-1% (inactive),-20.4% (inactive),-18.1% (inactive),3.4% (inactive),104% (inactive),0.08 (inactive),-5% (inactive),-15.8% (inactive)
NC(N)=NC(=O)c1nc(Cl)c(N)nc1N,62.4%,206% (inactive),7.4% (inactive),87% (inactive),0% (inactive),-22.4% (inactive),-4.43% (inactive),-1.82% (inactive),104% (inactive),-0.04 (inactive),-2% (inactive),-3.02% (inactive)
COc1ccc(CCNC(=O)CC(c2ccccc2)c2cccc(C)c2O)cc1OC (configuration not stated),62.6%,190% (inactive),16.2% (inactive),96.3% (inactive),1% (inactive),5.7% (inactive),-1.67% (inactive),1.13% (inactive),101% (inactive),-0.46 (inactive),10% (inactive),-3.28% (inactive)
O=C1c2ccccc2C(=O)C1c1ccccc1,67%,512% (inactive),3.14% (inactive),95.2% (inactive),7% (inactive),-32.5% (inactive),-6.92% (inactive),-0.31% (inactive),102% (inactive),0 (inactive),4% (inactive),-5.97% (inactive)
NC12CC3CC(C1)CC(O)(C3)C2,65.4%,201% (inactive),2.66% (inactive),95.4% (inactive),3% (inactive),-10% (inactive),-6.38% (inactive),2.64% (inactive),99% (inactive),0.14 (inactive),11% (inactive),4.15% (inactive)
COc1ccc(CC(=O)N2CC3(C)CC2CC(C)(C)C3)cc1OC (configuration not stated),64.1%,255% (inactive),-5.89% (inactive),91.8% (inactive),1% (inactive),-7.91% (inactive),-2.57% (inactive),1.81% (inactive),102% (inactive),0.44 (active),3% (inactive),5.6% (inactive)
O=c1cc(Cn2ccnc2)c2cc3c(cc2o1)CCC3,57.6%,143% (inactive),-11.3% (inactive),99.2% (inactive),-2% (inactive),-7.31% (inactive),8.12% (inactive),-1.72% (inactive),105% (inactive),0.08 (inactive),2% (inactive),48.8% (inactive)
O=C(/C=C/c1ccccc1)/C=C/c1ccccc1,69.3%,434% (inactive),21.4% (inactive),105% (inactive),2% (inactive),48.5% (active),-3.48% (inactive),0.62% (inactive),96.6% (inactive),-0.17 (inactive),2% (inactive),-16.8% (inactive)
COc1ccc(Cl)cc1C(=O)NCCc1ccc(S(=O)(=O)NC(=O)NC2CCCCC2)cc1,60.4%,155% (inactive),-10.5% (inactive),114% (inactive),4% (inactive),-18.8% (inactive),3.88% (inactive),-2.06% (inactive),101% (inactive),-0.28 (inactive),8% (inactive),-10.4% (inactive)
O=C(NCCc1nc2ccccc2[nH]1)c1cccc(Br)c1,72.8%,224% (inactive),11.9% (inactive),92.6% (inactive),4% (inactive),-6.54% (inactive),-1.76% (inactive),3.78% (inactive),97.8% (inactive),-0.1 (inactive),5% (inactive),0.8% (inactive)
O=C(c1ccccc1F)c1cc2c(cc1[N+](=O)[O-])OCCO2,63%,163% (inactive),15% (inactive),107% (inactive),3% (inactive),24.6% (inactive),-6.21% (inactive),1.51% (inactive),105% (inactive),-0.19 (inactive),7% (inactive),-1.65% (inactive)
CC(=O)OCC(=O)[C@@]1(OC(C)=O)[C@@H](C)C[C@H]2[C@@H]3C[C@H](F)C4=CC(=O)C=C[C@]4(C)[C@@]3(F)[C@@H](O)C[C@@]21C,61.9%,157% (inactive),-11.8% (inactive),97.6% (inactive),-1% (inactive),5.99% (inactive),1.66% (inactive),-2.14% (inactive),103% (inactive),-0.015 (inactive),-2% (inactive),4.2% (inactive)
Cn1cc(CN(CCO)Cc2cccs2)c(-c2cccc(Cl)c2)n1,55.3%,159% (inactive),-1.79% (inactive),92.3% (inactive),3% (inactive),32.8% (inactive),-0.41% (inactive),1.36% (inactive),99.3% (inactive),-0.06 (inactive),5% (inactive),-8.8% (inactive)
CC1(C)CC(=O)C(C2(O)C(=O)Nc3ccccc32)CO1 (configuration not stated),69%,183% (inactive),11.7% (inactive),92.3% (inactive),3% (inactive),7.56% (inactive),0.15% (inactive),2.36% (inactive),105% (inactive),0.12 (inactive),12% (inactive),-16.8% (inactive)
